Sfp PPTase inh = blocks B. subtilis Sfp PPTase activity | Q9F4F7 | Biochemical Sfp PPTase activity, qHTS | Potency, µM, for inactives: largest response in the series, negative = inhibition, usual class: inhibitors | 310,000 tested, 3.5% active;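 note: the enzyme is Sfp with the accession as filed and its product quenches rhodamine fluorescence; 0% = enzyme reaction without inhibitor and -100% = no enzyme wells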
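After 15 min at room temperature with compound, 15 nM Sfp received 5 uM rhodamine-CoA plus 12.5 uM BHQ-2-ybbR (50 mM Hepes pH 7.6, 10 mM MgCl2). Rate came from the fluorescence difference over 30 min, ex 525/em 598 nm.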
GCN5L2 inh = GCN5L2 (KAT2A) acetyltransferase inhibition; Q92830; GCN5L2 HAT assay, ThioGlo1 CoA-SH fluorescence; Potency, µM (titrated, usually from 58.9 µM), without a hit: at the top dose activity change, negative = inhibition, most hits filed as inhibitors; 390,000 tested, 0.21% active; AID 504327
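Enzyme at 20nM final was mixed with library compounds for 15 min at room temperature. Peptide H3(1-25) at 75uM, acetyl-CoA at 70uM and ThioGlo1 at 50uM were then added. Plates were read immediately and after 20 min (Ex340nm/Em540nm).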
TrxR1 substrate = rat thioredoxin reductase 1 substrate activity; purified TrxR1 substrate turnover, NADPH consumption readout; Potency, µM (titrated, usually from 114 µM), inactives show at the highest dose activity change, negative = substrate turnover; AID 588456; 390,000 tested, 0.01% active; O89049; note: nearly all actives have a fitted effect of over 50% in size
Target sequence (O89049 whole entry, looked up): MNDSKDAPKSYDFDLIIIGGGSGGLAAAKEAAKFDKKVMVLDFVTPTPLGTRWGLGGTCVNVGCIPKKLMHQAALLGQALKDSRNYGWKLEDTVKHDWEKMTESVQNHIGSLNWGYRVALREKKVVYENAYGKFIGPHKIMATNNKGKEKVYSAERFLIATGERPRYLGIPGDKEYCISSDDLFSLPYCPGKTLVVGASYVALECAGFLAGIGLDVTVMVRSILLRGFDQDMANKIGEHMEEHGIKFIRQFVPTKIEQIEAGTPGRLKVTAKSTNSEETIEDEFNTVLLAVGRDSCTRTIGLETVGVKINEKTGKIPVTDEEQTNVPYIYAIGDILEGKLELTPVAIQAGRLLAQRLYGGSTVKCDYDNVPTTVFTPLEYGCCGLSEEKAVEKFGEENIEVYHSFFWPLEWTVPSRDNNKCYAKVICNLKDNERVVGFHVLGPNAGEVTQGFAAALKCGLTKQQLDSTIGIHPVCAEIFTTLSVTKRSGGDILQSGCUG
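Rat TrxR1, dispensed at 90 nM, was prereduced with 400 uM NADPH (final) for 5 min at ~22 deg C, then incubated with compound 15 min before 400 uM selenite. A first-read NADPH fluorescence drop versus no-compound background flagged substrates.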
TrxR1 inh = inhibitors of rat thioredoxin reductase 1; recombinant rTrxR1, NADPH fluorescence consumption, selenite substrate; Potency, µM (series often up to 114 µM), for the others: at the top dose activity change, negative = inhibition, hits mostly inhibitors; 390,000 tested, 1% active; O89049; note: nearly all actives have a fitted effect of over 65% in size
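Rat TrxR1 (90 nM in the dispensed reagent) was pre-reduced with 400 uM NADPH for 5 min at room temperature, then incubated with compound for 15 min. After 400 uM selenite was added, NADPH fluorescence (Ex 340/Em 450 nm) was followed for 8 min.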
GLS inhibitor = glutaminase GLS (human) inhibition | O94925 | GLS enzymatic activity, qHTS titration | Potency, µM (doses to about 45.5 µM), without a hit: at the top dose activity change, negative = inhibition, hits mostly inhibitors | 410,000 tested, 0.21% active
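Assay buffer: 45 mM KH2PO4 pH 8.2, 0.02% Tween-20. hKGA acts on L-glutamine (1 mM solution added); product glutamate is reported by an oxidase/peroxidase Amplex Red coupling, with fluorescence taken at baseline and 30 min.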
VDR inh = vitamin D3 receptor (human) inhibition | Potency, µM, inactives show max response, negative = inhibition, usual class: inhibitors | 400,000 tested, 0.93% active | VDR-SRC2-3 peptide fluorescence polarization, 2 h
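Measured by FP: displacement of SRC2-3 coactivator peptide from VDR by library compounds, following a two-hour ambient incubation.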
* = called active by the depositor; ! = a repeat was not active; [ ] = another dose, or the depositor's remark. Sampled rows, rich in hits. Any-hit rate of the full collection: about 3.8%. Calls come from the whole dose curve; as a rule, active = well fitted curve in the direction sought with a large enough effect; inconclusive = small, poorly fitted or top-dose-only effect, or another doubt; inactive = no such curve, though single readings can be large; an effect the other way counts as inactive or inconclusive. Unless noted, % is set by controls: 0 for no effect and ±100 for the full control effect; potency is the fitted concentration of half-maximal effect.

Results for O=C(CCCN1C(=O)/C(=C\c2cccs2)SC1=S)Nc1ccc(C(=O)O)cc1 ?
Sfp PPTase inh: -1%; GCN5L2 inh: -10%; TrxR1 substrate: 79µM*; TrxR1 inh: -21%; GLS inhibitor: 14%; VDR inh: 24%

Results for Cc1noc(C)c1-c1cncnc1NC1CC1 ?
Sfp PPTase inh: 3%; GCN5L2 inh: -9%; VDR inh: -22%

What do the screens show for `C[C@]12c3[nH]c4ccc(Cl)cc4c3CCN1C(=O)[C@@H](CC(=O)NCCc1ccccn1)C[C@@H]2C(=O)N1CCOCC1`?
GCN5L2 inh: -1%; TrxR1 substrate: 0%; TrxR1 inh: 1%; GLS inhibitor: 0%; VDR inh: -24%

How did NC(=O)c1cc2nc(-c3ccco3)cc(C(F)(F)F)n2n1 do in these assays?
Sfp PPTase inh: -6%; GCN5L2 inh: -14%; TrxR1 substrate: 55%[57.1 µM]; TrxR1 inh: -16%[57.1 µM]; GLS inhibitor: -1%; VDR inh: 15%

Results for COC1=C(Nc2ccc(O)cc2)C(=O)c2ccccc2C1=O ?
Sfp PPTase inh: inconclusive; GCN5L2 inh: 2%; TrxR1 substrate: -3%[57.1 µM]; TrxR1 inh: inconclusive; GLS inhibitor: 7.9µM*; VDR inh: 25µM*

What do the screens show for `COc1ccc2[nH]c(=O)c(CN(CCc3ccccc3)C(C)=O)cc2c1`?
Sfp PPTase inh: 2%; GCN5L2 inh: -4%; TrxR1 substrate: 26%; TrxR1 inh: 4%; GLS inhibitor: 0%; VDR inh: -9%

What do the screens show for `Cc1nnc(SCC2=C(C(=O)O)N3C(=O)C(NC(=O)c4cccc(F)c4F)C3SC2)s1` (configuration not stated)?
Sfp PPTase inh: 56µM*; GCN5L2 inh: -9%; TrxR1 substrate: 6%; TrxR1 inh: inconclusive; GLS inhibitor: -9%; VDR inh: inconclusive

How did COc1cc(NS(=O)(=O)c2ccc(NC(=S)NC(=O)c3sc4ccccc4c3Cl)cc2)nc(OC)n1 do in these assays?
Sfp PPTase inh: 50µM*; GCN5L2 inh: 0%; TrxR1 substrate: -2%; TrxR1 inh: inconclusive; GLS inhibitor: 22%; VDR inh: -12%

How did CCCCN=C(C)c1c(O)c2ccccc2oc1=O do in these assays?
Sfp PPTase inh: 4%; GCN5L2 inh: -4%; TrxR1 substrate: -9%; TrxR1 inh: 7%[57.1 µM]; GLS inhibitor: -8%; VDR inh: 1%

Results for COC(=O)c1ccc(C(NC(=O)OCc2ccccc2)/C(I)=C/[C@@H](C)C(=O)NCc2ccc(C)o2)cc1 (some centres not stated) ?
Sfp PPTase inh: 40µM*

What do the screens show for `CCOC(=O)c1c(C)[nH]c(N=Nc2ccccc2)c1C`?
Sfp PPTase inh: -24%; GCN5L2 inh: -13%; TrxR1 substrate: -20%; TrxR1 inh: -20%; GLS inhibitor: 4%; VDR inh: 5%

Results for COc1cnc(-c2ccccn2)nc1N(C)c1ccccc1 ?
Sfp PPTase inh: 50µM*; GCN5L2 inh: -3%; TrxR1 substrate: -10%; TrxR1 inh: -4%; GLS inhibitor: 7%; VDR inh: -18%

What do the screens show for `O=C(CSc1nc2ccc(Cl)cc2[nH]1)N1CCN(C(=O)c2ccco2)CC1`?
Sfp PPTase inh: -18%; GCN5L2 inh: -17%; TrxR1 substrate: 6%; TrxR1 inh: 16µM*; GLS inhibitor: -1%; VDR inh: -14%

What do the screens show for `CC(=O)CC(C)(C)Nc1nc2cc([N+](=O)[O-])ccc2o1`?
Sfp PPTase inh: 19%; GCN5L2 inh: -3%; TrxR1 substrate: 0%; TrxR1 inh: 22%; GLS inhibitor: 1%; VDR inh: 8%

Results for N#Cc1cccc(-c2cncnc2NCc2cccnc2)c1 ?
Sfp PPTase inh: -2%; GCN5L2 inh: -11%; VDR inh: -9%

Results for COc1ccc(CC(=O)NCc2ccccc2F)cc1S(=O)(=O)N1CCOCC1 ?
GLS inhibitor: 0%

Screening results: PubChem, National Center for Advancing Translational Sciences (NCATS)
